Shown are actives, neighbours in structure and some others; about 4.1% of the full set was active somewhere.
DAX1 inh-1 = inhibitors of DAX1 repression of SF-1 activated StAR promoter; HEK293T StAR-luciferase reporter, SF-1/DAX-1 repression relief; inhibition, % at 6.8 µM; 370,000 tested, 1.1% active;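 active means inhibition above the mean over all tested compounds plus 3 SD, cut at about 3.6% in these data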;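 further: higher inhibition means more luminescence from relief of DAX-1 repression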
DAX1 inh-2 = inhibitors of human orphan nuclear receptor DAX1 (NR0B1); inhibition, % at 6.75 µM; 340,000 tested, 0.99% active; HEK293 Gal4-DAX1 luciferase reporter, luminescence; P51843; AID 504766;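 active means inhibition above the mean over all tested compounds plus 3 SD, cut at about 4.2% in these data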;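 further: inhibition shows as a rise in luminescence from relieved DAX1 repression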
Target sequence (P51843 207-470 limits assumed): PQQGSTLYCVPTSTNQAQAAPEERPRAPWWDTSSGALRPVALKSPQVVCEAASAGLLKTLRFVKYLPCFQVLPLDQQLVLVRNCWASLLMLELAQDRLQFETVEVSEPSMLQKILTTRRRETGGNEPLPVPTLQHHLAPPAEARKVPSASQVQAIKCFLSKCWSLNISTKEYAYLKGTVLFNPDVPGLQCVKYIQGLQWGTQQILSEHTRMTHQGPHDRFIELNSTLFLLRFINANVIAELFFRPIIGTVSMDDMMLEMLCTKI
ssDAF12 agonist = S. stercoralis DAF-12 activation, primary screen; activation, % at 6.8 µM; AID 652126; 370,000 tested, 1% active; HEK293 ssDAF-12/GRIP1 lit1-tk-luc reporter, luminescence; % of 3 µM dafachronic acid response;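 active means activation above the mean over all tested compounds plus 3 SD, cut at about 0.9% in these data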
hgDAF12 agonist = activates the H. glycines DAF-12 receptor ligand-binding domain; AID 687014; activation, % at 6.8 µM; 370,000 tested, 1.8% active; HEK293 GAL4-hgDAF12 UAS-luciferase reporter, agonist luminescence; normalized to butyrate control;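 active means activation above a cutoff set at the mean of all screened compounds plus 3 SD, cut at about 10% in these data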
hcDAF-12 act = activates DAF-12 receptor from parasite H. contortus; HEK293 hcDAF-12 lit1-tk-luc reporter, luminescence; 0% DMSO, 100% Δ7-dafachronic acid; activation, % at 6.8 µM; 370,000 tested, 1.4% active;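 active means activation above the mean of all tested compounds plus 3 SD, cut at about 5.5% in these data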
Hits are given with their value; 0 = inactive; - = no result shown; ! = not active in a repeat.

SMILES	DAX1 inh-1	DAX1 inh-2	ssDAF12 agonist	hgDAF12 agonist	hcDAF-12 act
O=C(/C=C(\Nc1ccc(F)cc1)c1ccccc1)c1ccccc1	0	-	0	10.7	0
CN(C)c1cccc(-c2nnc(SCCCC#N)o2)c1	0	0	0	10.9	0
Cc1nnc(NC(=O)c2ccc3c(c2)OCO3)s1	0	0	0	12	0
Cc1cc(N2CCNC[C@H]2C)ccc1N1CCN(Cc2ccccc2)[C@H](C)C1	0	-	0	0	0
O=C(NCCc1ccccc1)c1[nH]c(C(F)(F)F)nc1-c1ccccc1	0	-	1.2	0	0
CCC(C)N(Cc1ccc(OC)cc1OC)S(=O)(=O)c1cc(Br)ccc1Br (centres undefined)	0	-	0	0	0
Clc1nccnc1N/N=C/c1ccc(Br)cc1	0	5.1	0	12.7	0
COc1ccc(C(=O)COC(=O)Cc2c[nH]c3ccccc23)c(OC)c1	0	0	0	0	0
CCCCn1c(N)c(N(CCOC)C(=O)c2ccc(Br)o2)c(=O)[nH]c1=O	0	0	0	0	0
Cc1[nH]c2ccccc2c1CCN(Cc1cccs1)C(=O)Nc1cccc2c1OCO2	0	-	0	10.6	0
COCCCNC(=O)C[C@H]1C[C@@]2(C(=O)OC)C(=C[C@H](C3CCCC3)O[C@@H]2C)N(Cc2ccc(Cl)cc2Cl)C1=O	0	-	0	0	0
CCNS(=O)(=O)c1ccc(CCC(=O)N2CCCC2)cc1	0	5.1	0	0	0
Cn1cc(CCOCc2ccccn2)c2ccccc21	3.6	-	0	0	0
CC(C(=O)Nc1ccc2c(c1)OCCO2)N(C)Cc1c(F)cccc1Cl (centres undefined)	0	4.5	0	0	0
Cc1ccc2c(c1)NC(=O)C(CC(=O)NC1CCCCC1C)O2 (centres undefined)	0	4.8	0	0	0
C/C(=N\NC(=O)c1nn(C)cc1Br)c1cccc(NC(=O)C(C)(C)C)c1	0	0	0	0	0
CN[C@H]1C[C@H]2c3[nH]c4c(-c5cccc(C)c5)cccc4c3CCN2C[C@H]1[C@H](C)O	0	-	0	0	0
Cc1ccc(C)c(NC(=S)c2nc3ccccc3s2)c1	0	0	1.0	0	5.8
S=c1[nH]nc(-c2cc(-c3ccco3)[nH]n2)n1-c1ccccc1Cl	0	0	0	0	0
C/C(N)=C(/C#N)C(=O)CSc1nnnn1-c1ccccc1	0	0	0	0	0
NS(=O)(=O)c1ccc(CNC(=O)Cc2ccccc2[N+](=O)[O-])cc1	0	0	0	0	5.6
c1cncc(CNc2nc(-c3cccnc3)nc3ccccc23)c1	0	0	0	0	0
Cc1cc(C)c(NC(=O)CCCC(=O)O)c(Cl)c1	0	0	0	0	0
COC(=O)[C@@]12CCCCC3=C1N(CCC3)C(=O)[C@H]2CC(=O)N1CCN(C(=O)c2ccco2)CC1	0	-	0	0	0
Oc1ccccc1N=Nc1ccccc1O	0	0	0	0	0
SMILES	DAX1 inh-1	DAX1 inh-2	ssDAF12 agonist	hgDAF12 agonist	hcDAF-12 act
CC(=O)c1ccc(NC(=O)C2CCCC2)cc1	0	6.0	0	0	0
Cc1cc(Br)cn2c(Cc3ccccc3C(F)(F)F)c(-c3cccc(Cl)c3)nc12	0	-	0	0	0
COc1ccc(-c2cc3ncc(C(C)=O)c(C)n3n2)cc1	0	4.4	0	0	0
COc1ccc(C2c3[nH]c4ccccc4c3C[C@H]3C(=O)N(c4ccccc4C(=O)N4CCC[C@H]4C(=O)O)C(=O)N23)cc1 (some centres undefined)	0	5.2	0	0	0
Cc1ccc(CC(=O)Nc2nc3c(s2)CCCC3)cc1	0	0	0	0	0
C[C@H]1CN([C@@H](C)CO)C(=O)CCCn2nncc2CO[C@H]1CN(C)C(=O)NC1CCCCC1	0	5.1	0	0	0
COc1ccc(C(=O)c2[nH]c(N)c(C(=O)c3ccccc3)c2-c2ccc(OC)c(OC)c2)cc1	-	-	0	0	0
NS(=O)(=O)c1ccc(NC(=O)c2cccc3cc4ccccc4nc23)cc1	0	0	0.9	0	0
Cc1ccc(-c2noc(CSc3ccccc3)n2)cc1	3.9	0	0	12	0
O[C@H](COc1cccc(C(F)(F)F)c1)CN1CCC(C(O)(c2ccccc2)c2ccccc2)CC1	0	-	0	0	0
C=CCn1c(SCC(=O)Nc2ccccc2OC)nc2c([nH]c3ccccc32)c1=O	0	0	0	0	5.9

Source: PubChem (The Scripps Research Institute Molecular Screening Center)
